# Experimental data reported in the supplement of paper PMC6411743.
# ± gives the standard deviation of the averaged measurements. The full data set covers some 5,400 targets. This sample favours those with the largest changes.
# Compound: Nc1nc2c(ncn2[C@@H]2O[C@H](COP(=O)(O)OP(=O)(O)OP(=O)(O)O)[C@@H](O)[C@H]2O)c(=O)[nH]1 [guanosine triphosphate]
# Assay: NP40-soluble protein abundance relative to vehicle (solubility fold change) (ratio); higher = more soluble protein in presence of GTP
# Outline: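 Data come from three independent experiments in which Dounce-homogenised Jurkat crude lysate was treated at eight concentrations from 0.1 to 10 mM. Treatment ran 10 min at room temperature and then 3 min at 37 °C, after which 0.8% NP40 and benzonase were added for 60 min at 4 °C before ultracentrifugation. The supernatant underwent TMT labelling and LC-MS/MS, and vsn-normalised intensities were expressed as fold change against the detergent-processed vehicle in each replicate.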
# Chain of UniProt O43167 (O43167 whole entry): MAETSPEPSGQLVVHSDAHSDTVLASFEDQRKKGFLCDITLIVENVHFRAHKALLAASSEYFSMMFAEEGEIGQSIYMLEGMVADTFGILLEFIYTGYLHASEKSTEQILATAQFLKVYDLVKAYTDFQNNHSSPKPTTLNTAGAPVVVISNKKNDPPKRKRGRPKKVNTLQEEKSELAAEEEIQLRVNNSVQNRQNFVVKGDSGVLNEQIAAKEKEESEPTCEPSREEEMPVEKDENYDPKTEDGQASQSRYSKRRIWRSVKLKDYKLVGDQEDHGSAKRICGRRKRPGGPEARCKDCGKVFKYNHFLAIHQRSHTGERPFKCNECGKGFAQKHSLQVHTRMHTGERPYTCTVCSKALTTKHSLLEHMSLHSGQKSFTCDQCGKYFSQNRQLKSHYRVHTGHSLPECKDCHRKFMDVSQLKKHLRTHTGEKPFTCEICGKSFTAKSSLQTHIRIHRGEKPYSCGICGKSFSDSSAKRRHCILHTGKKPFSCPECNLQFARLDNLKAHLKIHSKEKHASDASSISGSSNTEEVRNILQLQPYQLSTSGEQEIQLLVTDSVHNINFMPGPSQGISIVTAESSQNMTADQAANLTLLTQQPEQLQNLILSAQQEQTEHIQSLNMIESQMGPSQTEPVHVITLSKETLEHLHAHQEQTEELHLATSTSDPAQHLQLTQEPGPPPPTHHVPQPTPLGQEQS
# Chain of UniProt Q96SW2 (Q96SW2 whole entry, one chain of several): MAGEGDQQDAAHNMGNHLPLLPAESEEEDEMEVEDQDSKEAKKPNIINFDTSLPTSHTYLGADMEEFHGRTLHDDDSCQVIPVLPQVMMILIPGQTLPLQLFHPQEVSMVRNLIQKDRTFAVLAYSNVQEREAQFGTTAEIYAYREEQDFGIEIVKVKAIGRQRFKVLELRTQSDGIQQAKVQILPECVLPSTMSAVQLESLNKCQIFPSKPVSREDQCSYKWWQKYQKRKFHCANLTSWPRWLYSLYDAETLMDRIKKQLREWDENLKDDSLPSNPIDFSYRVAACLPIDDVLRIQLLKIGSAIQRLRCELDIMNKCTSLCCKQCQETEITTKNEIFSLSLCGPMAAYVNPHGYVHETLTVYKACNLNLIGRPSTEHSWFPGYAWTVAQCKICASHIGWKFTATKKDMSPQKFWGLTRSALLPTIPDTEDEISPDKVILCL
# Chain of UniProt P27824 (P27824 whole entry): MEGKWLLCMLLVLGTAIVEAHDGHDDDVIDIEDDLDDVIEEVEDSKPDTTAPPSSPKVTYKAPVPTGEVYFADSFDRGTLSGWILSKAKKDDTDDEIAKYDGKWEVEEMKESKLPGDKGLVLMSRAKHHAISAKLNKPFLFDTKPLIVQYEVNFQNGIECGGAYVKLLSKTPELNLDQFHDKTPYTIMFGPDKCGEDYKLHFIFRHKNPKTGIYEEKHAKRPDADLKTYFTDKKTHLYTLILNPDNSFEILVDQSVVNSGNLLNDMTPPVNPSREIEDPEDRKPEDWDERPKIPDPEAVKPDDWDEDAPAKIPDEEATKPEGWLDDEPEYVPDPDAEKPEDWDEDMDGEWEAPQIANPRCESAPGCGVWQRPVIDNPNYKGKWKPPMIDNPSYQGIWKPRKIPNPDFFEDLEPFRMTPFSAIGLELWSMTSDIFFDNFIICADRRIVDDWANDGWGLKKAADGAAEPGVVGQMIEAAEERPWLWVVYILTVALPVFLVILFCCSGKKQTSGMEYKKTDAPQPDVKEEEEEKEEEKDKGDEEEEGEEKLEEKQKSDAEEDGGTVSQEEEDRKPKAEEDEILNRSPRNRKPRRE
# Chain of UniProt O14776 (O14776 whole entry): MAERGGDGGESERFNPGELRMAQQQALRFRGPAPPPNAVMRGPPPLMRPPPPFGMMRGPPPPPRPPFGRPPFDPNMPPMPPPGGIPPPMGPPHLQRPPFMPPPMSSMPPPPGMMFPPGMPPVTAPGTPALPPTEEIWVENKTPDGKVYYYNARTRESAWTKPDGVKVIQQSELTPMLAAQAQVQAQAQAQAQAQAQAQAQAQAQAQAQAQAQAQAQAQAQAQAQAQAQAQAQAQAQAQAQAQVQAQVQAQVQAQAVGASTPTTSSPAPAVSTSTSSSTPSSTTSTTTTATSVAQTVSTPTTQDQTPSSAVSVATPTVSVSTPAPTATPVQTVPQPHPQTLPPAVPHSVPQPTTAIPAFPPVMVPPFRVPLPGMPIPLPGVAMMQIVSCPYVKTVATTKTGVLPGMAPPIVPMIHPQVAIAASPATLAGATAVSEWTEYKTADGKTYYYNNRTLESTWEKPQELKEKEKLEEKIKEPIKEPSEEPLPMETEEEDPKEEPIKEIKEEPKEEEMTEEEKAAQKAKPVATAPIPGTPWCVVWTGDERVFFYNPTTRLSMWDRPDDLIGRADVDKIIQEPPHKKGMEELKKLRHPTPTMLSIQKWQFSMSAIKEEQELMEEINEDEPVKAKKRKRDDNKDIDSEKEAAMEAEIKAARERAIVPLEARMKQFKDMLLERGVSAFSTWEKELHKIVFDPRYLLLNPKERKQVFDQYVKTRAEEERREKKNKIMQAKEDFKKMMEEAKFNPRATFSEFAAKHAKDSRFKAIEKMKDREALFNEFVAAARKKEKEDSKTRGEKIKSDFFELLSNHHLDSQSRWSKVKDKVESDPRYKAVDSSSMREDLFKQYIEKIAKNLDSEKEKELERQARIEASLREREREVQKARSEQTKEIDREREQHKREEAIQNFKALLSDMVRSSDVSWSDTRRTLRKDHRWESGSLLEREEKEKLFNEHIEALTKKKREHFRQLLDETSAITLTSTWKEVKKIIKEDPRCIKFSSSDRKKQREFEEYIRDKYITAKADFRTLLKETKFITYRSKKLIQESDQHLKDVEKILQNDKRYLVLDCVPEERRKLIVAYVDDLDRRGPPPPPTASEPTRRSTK
# Chain of UniProt P46109 (P46109 whole entry): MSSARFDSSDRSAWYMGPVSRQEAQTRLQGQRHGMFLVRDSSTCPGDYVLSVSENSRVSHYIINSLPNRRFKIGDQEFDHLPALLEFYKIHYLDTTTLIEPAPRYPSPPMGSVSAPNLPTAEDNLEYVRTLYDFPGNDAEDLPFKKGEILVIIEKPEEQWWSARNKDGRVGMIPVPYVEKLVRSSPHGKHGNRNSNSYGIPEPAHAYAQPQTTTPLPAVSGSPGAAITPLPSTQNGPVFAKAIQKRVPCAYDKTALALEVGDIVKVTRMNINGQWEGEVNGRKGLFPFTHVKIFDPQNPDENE
# Chain of UniProt P27144 (P27144 whole entry): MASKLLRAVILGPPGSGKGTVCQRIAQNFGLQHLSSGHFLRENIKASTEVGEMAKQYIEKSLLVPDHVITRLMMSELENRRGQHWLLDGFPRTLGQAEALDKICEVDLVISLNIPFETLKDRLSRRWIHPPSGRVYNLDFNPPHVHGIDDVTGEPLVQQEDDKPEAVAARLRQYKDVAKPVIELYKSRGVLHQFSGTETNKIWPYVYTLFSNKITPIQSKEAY
# Chain of UniProt O75937 (O75937 whole entry): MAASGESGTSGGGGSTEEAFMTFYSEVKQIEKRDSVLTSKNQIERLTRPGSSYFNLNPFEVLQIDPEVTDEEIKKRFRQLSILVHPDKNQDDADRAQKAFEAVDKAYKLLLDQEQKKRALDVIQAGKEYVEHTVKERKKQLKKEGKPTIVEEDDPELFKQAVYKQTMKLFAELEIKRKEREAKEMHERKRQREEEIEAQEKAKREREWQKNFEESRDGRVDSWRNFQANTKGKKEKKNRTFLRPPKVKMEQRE
# Chain of UniProt P51116 (P51116 whole entry): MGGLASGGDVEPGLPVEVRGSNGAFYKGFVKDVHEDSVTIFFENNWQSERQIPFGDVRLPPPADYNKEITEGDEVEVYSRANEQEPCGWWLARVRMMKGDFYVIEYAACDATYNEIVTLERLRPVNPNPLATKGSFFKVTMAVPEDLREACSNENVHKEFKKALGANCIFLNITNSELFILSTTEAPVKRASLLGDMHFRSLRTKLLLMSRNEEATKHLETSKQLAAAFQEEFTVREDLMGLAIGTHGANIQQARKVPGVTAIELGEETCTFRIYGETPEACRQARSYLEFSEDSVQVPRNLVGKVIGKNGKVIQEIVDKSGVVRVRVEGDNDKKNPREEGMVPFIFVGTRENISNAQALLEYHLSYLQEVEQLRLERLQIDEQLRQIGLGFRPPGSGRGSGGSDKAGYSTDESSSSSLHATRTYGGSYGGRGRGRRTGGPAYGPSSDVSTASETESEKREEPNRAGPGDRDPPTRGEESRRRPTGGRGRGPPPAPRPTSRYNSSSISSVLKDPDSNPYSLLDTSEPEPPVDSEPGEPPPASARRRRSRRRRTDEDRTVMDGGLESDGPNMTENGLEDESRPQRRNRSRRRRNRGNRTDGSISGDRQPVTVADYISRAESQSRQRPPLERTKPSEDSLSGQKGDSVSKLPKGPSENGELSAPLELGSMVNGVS
# Chain of UniProt P50583 (P50583 whole entry): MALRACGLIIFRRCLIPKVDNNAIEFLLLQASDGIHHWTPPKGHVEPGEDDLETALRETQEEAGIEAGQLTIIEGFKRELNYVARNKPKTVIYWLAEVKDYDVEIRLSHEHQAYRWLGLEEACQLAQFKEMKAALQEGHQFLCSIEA
# Chain of UniProt P06729 (P06729 whole entry): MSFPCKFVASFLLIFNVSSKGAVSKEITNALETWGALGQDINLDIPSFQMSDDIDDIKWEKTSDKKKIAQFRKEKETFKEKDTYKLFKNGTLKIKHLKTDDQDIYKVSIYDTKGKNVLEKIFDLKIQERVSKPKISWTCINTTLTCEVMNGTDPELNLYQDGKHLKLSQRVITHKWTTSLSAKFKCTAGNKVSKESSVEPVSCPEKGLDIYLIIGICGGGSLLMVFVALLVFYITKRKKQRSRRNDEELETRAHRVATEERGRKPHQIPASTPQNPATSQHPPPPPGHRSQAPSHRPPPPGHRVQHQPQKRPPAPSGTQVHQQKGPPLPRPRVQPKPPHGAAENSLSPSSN
# Chain of UniProt O75531 (O75531 whole entry): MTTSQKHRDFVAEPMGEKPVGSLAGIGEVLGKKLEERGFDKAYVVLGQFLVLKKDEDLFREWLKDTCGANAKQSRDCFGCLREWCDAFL
Target,NP40-soluble protein abundance (concentration: 0.1mM),NP40-soluble protein abundance (concentration: 0.5mM),NP40-soluble protein abundance (concentration: 1mM),NP40-soluble protein abundance (concentration: 2mM),NP40-soluble protein abundance (concentration: 4mM),NP40-soluble protein abundance (concentration: 6mM),NP40-soluble protein abundance (concentration: 8mM),NP40-soluble protein abundance (concentration: 10mM)
FXR2 (UniProt P51116),1.08 ± 0.054,1.13 ± 0.081,1.27 ± 0.064,1.51 ± 0.14,1.8 ± 0.22,1.97 ± 0.25,2.13 ± 0.29,2.23 ± 0.35
NUDT2 (UniProt P50583),0.93 ± 0.17,0.902 ± 0.14,0.884 ± 0.15,0.877 ± 0.15,1.8 ± 0.49,1.24 ± 0.23,1.48 ± 0.34,1.16 ± 0.26
AK4 (UniProt P27144),0.983 ± 0.072,0.887 ± 0.088,1.03 ± 0.042,1 ± 0.075,1.03 ± 0.11,0.987 ± 0.11,0.975 ± 0.16,0.983 ± 0.11
J3QT87|Q96SW2|Q96SW2-2 (UniProt Q96SW2),1.07 ± 0.084,1.07 ± 0.1,0.979 ± 0.034,1.03 ± 0.12,1.05 ± 0.061,1.04 ± 0.1,0.946 ± 0.047,0.931 ± 0.039
DNAJC8 (UniProt O75937),0.838 ± 0.14,0.801 ± 0.056,1.1 ± 0.17,1.09 ± 0.056,1.08 ± 0.14,1.14 ± 0.12,1.05 ± 0.21,1.3 ± 0.25
UniProt O14776|O14776-2,0.97 ± 0.042,0.962 ± 0.056,0.979 ± 0.047,0.953 ± 0.083,0.989 ± 0.079,1.01 ± 0.084,1.05 ± 0.05,1.04 ± 0.071
HMGN2 (UniProt P05204),0.992 ± 0.2,1 ± 0.14,1.31 ± 0.23,1.46 ± 0.35,1.5 ± 0.11,1.89 ± 0.35,1.7 ± 0.41,2.68 ± 0.3
BANF1 (UniProt O75531),1.42 ± 0.34,2.98 ± 1.1,5.2 ± 3,5.54 ± 3.3,5.21 ± 3.3,5.08 ± 3,4.35 ± 2,5.71 ± 3.2
UniProt P27824|P27824-2,0.965 ± 0.034,1 ± 0.013,0.95 ± 0.04,0.928 ± 0.048,0.883 ± 0.061,0.922 ± 0.06,0.906 ± 0.035,0.896 ± 0.051
UniProt P06729,0.895 ± 0.023,0.902 ± 0.035,0.912 ± 0.02,0.88 ± 0.072,0.852 ± 0.038,0.89 ± 0.053,0.893 ± 0.036,0.903 ± 0.039
ZBTB24 (UniProt O43167),1.09 ± 0.18,1.09 ± 0.2,1.02 ± 0.21,1.05 ± 0.2,1.06 ± 0.24,0.976 ± 0.11,1 ± 0.053,1.08 ± 0.14
EEF2K (UniProt O00418),0.988 ± 0.074,1.01 ± 0.058,0.944 ± 0.02,0.954 ± 0.044,0.913 ± 0.028,0.951 ± 0.052,0.949 ± 0.068,0.941 ± 0.039
UniProt O94964-2|O94964|O94964-4|X6R3R3,1.05 ± 0.11,0.998 ± 0.13,1.139 ± 0.011,1.07 ± 0.025,1.09 ± 0.047,1.03 ± 0.037,1.12 ± 0.072,0.994 ± 0.041
CRKL (UniProt P46109),0.973 ± 0.029,0.958 ± 0.058,0.967 ± 0.092,0.932 ± 0.073,0.921 ± 0.076,0.906 ± 0.089,0.923 ± 0.093,0.876 ± 0.086
